Measurements published in the supplement of paper PMC10849652.
About 8,800 targets were measured; listed, in parts, are those with a hit and a random draw of the rest. About 0.5% of all pairs of compound and target were hits. A number with no mark means an inactive call.

How the values were obtained:
Assay in all cases: log2 fold change, soluble protein after heating vs DMSO (PISA); higher = thermal stabilisation; K562 lysate, 10 uM; active = over 0.2 and 3.5 SD of the protein, either way, in both replicates (recomputed)
vemurafenib = compound: CCCS(=O)(=O)Nc1ccc(F)c(C(=O)c2c[nH]c3ncc(-c4ccc(Cl)cc4)cc23)c1F [vemurafenib]
In short: (§1)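 K562 pellets were dounce-homogenised in PBS pH 7.4 containing 1 mM MgCl2, and the crude extract, at 1 mg/mL protein, was exposed to 10 μM compound for 30 min. Aliquots were heated for 3 min across 48°C-58°C, pooled, brought to 0.5% NP-40 at 4°C and spun at 21,000xg for 90 min, with the supernatant taken as soluble protein. TMTpro 16plex LC-MS/MS with equalised channel sums quantified that protein. Values are log-two fold changes in thermal stability relative to solvent controls, taken from duplicates.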

[1] = compound: CCCS(=O)(=O)Nc1ccc(F)c(C(=O)c2c[nH]c3ncc(Cl)cc23)c1F
In short: as §1

barasertib = compound: CCN(CCCOc1ccc2c(Nc3cc(CC(=O)Nc4cccc(F)c4)[nH]n3)ncnc2c1)CCOP(=O)(O)O [barasertib]
In short: as §1

[2] = compound: CC[C@@H]1C(=O)N(C)c2cnc(Nc3ccc(C(=O)NC4CCN(C)CC4)cc3OC)nc2N1C1CCCC1
In short: as §1

volasertib = compound: CC[C@@H]1C(=O)N(C)c2cnc(Nc3ccc(C(=O)N[C@H]4CC[C@H](N5CCN(CC6CC6)CC5)CC4)cc3OC)nc2N1C(C)C [volasertib]
In short: as §1

[3] = compound: CCn1c(C(=O)N(C2CC2)C2CC2)cc2c3c(ncn3C)c(Nc3cc(C)n(C)n3)nc21
In short: as §1

[4] = compound: CCn1cc(-c2ccnc3[nH]c(-c4cccc(CN(C)C)c4)cc23)c(-c2ccc(NC(=O)N(C)C)cc2)n1
In short: as §1

[5] = compound: CN1CCC(CNc2ccc3ncc(-c4cccc(OC(F)(F)F)c4)n3n2)CC1
In short: as §1

saracatinib = compound: CN1CCN(CCOc2cc(OC3CCOCC3)c3c(Nc4c(Cl)ccc5c4OCO5)ncnc3c2)CC1 [saracatinib]
In short: as §1

sotrastaurin = compound: CN1CCN(c2nc(C3=C(c4c[nH]c5ccccc45)C(=O)NC3=O)c3ccccc3n2)CC1 [sotrastaurin]
In short: as §1

Sequence of UniProt Q9Y4X0 (Q9Y4X0 whole entry, looked up): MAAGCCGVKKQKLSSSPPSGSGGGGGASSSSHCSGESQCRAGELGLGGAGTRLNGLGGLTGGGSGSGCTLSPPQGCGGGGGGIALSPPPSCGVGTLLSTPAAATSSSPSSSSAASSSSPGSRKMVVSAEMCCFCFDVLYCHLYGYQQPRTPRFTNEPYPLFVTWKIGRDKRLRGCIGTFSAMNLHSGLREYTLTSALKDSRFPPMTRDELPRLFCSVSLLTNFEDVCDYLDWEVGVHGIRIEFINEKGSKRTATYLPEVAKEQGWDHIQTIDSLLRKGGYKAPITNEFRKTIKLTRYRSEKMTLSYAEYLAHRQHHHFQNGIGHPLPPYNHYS
Sequence of UniProt Q16186 (Q16186 whole entry, looked up): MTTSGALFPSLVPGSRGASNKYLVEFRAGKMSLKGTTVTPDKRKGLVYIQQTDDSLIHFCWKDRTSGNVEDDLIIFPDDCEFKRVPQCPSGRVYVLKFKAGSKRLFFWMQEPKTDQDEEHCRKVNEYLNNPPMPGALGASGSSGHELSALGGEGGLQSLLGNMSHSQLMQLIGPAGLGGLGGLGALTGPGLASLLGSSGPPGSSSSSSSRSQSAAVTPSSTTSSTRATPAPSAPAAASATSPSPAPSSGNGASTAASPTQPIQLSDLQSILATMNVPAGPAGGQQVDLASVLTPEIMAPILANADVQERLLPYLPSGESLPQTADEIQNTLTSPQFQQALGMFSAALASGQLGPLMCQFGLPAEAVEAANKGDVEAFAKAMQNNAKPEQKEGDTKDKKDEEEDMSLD
Sequence of UniProt O14727 (O14727 whole entry, looked up): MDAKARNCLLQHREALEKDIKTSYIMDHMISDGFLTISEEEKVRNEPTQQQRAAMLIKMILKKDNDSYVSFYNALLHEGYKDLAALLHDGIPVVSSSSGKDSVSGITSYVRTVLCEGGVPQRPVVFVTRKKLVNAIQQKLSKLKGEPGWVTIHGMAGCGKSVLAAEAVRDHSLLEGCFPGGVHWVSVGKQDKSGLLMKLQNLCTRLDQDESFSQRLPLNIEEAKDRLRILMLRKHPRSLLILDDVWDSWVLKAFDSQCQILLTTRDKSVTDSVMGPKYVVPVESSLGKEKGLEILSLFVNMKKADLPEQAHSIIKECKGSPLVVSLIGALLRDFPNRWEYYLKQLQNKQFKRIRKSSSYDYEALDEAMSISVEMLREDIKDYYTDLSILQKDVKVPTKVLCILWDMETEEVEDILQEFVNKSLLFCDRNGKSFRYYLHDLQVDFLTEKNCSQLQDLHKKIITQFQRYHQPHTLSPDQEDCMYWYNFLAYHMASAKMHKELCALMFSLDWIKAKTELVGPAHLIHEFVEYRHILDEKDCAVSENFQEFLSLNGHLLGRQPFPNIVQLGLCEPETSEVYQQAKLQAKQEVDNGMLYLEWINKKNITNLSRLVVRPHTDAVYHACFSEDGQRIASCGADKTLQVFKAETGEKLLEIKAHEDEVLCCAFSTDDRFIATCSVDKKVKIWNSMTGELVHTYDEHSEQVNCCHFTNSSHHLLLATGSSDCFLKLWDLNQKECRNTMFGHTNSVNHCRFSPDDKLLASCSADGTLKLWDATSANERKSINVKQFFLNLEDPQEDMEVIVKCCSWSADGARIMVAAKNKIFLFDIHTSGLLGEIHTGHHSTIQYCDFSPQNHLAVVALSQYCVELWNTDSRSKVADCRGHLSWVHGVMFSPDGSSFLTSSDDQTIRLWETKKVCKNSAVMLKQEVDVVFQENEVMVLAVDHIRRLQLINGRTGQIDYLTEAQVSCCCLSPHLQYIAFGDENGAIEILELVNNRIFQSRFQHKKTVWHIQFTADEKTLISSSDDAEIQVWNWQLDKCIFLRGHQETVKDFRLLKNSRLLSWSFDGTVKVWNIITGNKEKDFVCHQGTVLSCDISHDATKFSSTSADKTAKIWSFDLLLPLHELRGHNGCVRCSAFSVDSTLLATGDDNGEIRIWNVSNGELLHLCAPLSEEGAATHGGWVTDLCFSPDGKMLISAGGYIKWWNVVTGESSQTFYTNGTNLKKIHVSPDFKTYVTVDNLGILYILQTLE
Sequence of UniProt Q8N8A2 (Q8N8A2 whole entry, looked up): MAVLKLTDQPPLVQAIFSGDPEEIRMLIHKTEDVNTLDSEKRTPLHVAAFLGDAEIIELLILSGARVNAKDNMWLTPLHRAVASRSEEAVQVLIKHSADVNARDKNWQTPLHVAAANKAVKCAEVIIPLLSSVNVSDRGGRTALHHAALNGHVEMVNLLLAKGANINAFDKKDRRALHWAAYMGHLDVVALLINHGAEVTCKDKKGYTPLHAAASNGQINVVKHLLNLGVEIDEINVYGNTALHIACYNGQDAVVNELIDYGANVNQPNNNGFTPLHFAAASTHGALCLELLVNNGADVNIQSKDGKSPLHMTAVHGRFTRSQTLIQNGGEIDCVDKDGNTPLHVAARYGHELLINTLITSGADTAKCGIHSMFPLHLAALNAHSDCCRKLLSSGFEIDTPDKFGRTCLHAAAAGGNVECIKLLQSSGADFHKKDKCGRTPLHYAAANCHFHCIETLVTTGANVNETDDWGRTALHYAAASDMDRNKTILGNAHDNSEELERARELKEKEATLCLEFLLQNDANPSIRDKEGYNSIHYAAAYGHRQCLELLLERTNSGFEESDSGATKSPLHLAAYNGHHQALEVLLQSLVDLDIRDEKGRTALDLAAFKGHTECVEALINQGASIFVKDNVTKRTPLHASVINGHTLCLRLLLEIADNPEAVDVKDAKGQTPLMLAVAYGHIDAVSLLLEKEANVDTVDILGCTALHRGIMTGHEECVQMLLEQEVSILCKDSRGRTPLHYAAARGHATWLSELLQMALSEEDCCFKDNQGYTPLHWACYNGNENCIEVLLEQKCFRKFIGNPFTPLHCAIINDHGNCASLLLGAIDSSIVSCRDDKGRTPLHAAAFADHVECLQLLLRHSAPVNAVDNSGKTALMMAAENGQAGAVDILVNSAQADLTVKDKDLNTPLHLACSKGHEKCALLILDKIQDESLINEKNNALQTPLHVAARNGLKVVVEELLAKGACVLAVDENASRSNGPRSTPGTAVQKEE
Sequence of UniProt Q9BXX3 (Q9BXX3 whole entry, looked up): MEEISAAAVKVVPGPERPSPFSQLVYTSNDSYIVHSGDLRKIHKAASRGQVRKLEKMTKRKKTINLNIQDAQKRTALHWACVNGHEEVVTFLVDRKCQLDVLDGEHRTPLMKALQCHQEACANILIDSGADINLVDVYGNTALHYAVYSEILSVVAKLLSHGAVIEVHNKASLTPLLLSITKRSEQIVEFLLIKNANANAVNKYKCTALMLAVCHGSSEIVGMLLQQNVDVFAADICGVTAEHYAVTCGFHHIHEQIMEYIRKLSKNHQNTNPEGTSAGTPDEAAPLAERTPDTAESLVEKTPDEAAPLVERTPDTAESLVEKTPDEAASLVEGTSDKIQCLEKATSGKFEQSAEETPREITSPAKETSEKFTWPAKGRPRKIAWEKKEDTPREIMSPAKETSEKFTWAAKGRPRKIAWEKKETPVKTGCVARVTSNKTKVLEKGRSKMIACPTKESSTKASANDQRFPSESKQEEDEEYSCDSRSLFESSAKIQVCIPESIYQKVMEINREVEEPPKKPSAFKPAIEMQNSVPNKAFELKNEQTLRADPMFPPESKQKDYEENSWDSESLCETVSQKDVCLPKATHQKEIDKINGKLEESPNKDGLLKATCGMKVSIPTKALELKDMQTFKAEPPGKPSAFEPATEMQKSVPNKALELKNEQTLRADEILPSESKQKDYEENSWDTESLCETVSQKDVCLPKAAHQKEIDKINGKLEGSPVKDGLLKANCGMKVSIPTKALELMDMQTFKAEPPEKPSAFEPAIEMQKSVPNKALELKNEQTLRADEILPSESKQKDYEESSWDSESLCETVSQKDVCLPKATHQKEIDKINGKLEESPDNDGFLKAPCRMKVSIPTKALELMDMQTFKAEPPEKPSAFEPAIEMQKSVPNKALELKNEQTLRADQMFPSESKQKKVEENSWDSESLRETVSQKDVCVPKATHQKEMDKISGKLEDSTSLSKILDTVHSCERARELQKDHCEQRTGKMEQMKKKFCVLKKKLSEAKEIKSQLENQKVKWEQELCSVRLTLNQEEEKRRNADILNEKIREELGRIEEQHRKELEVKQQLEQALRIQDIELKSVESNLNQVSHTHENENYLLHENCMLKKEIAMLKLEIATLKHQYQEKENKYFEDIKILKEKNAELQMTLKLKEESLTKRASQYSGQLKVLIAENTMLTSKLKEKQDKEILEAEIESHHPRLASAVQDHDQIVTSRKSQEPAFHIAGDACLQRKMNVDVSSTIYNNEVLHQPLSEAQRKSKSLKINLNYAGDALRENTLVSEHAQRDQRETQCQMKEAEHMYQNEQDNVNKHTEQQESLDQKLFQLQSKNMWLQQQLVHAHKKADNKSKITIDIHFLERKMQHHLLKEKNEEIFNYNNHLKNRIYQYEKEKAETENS
Sequence of UniProt Q9BT30 (Q9BT30 whole entry, looked up): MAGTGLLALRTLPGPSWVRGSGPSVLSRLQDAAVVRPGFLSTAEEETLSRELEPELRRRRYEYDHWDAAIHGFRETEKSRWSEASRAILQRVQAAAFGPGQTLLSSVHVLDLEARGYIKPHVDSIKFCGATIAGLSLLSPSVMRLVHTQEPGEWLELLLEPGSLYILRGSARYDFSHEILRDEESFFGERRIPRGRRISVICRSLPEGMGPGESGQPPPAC
Sequence of UniProt P42330 (P42330 whole entry, looked up): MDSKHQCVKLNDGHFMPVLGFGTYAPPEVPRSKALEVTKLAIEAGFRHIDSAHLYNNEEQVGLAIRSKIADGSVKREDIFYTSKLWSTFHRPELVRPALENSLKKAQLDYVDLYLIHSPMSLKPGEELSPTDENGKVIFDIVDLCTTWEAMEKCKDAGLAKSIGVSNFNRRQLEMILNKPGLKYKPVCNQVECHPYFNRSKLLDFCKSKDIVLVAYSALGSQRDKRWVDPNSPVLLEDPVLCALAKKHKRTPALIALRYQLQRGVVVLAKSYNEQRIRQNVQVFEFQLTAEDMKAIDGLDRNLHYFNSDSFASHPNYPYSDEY

Target | log2 fold change (vemurafenib) | log2 fold change [1] | log2 fold change (barasertib) | log2 fold change [2] | log2 fold change (volasertib) | log2 fold change [3] | log2 fold change [4] | log2 fold change [5] | log2 fold change (saracatinib) | log2 fold change (sotrastaurin)
ALDH1B1 (UniProt P30837) | 0.008 | 0.017 | -0.022 | 0.029 | -0.013 | -0.062 | -0.015 | 0.108 | 0.011 | 0.022
ADAR isoform 4 (UniProt P55265) | 0.077 | 0.051 | 0.061 | 0.011 | 0.003 | 0.025 | -0.001 | -0.049 | 0.04 | 0.032
ARHGEF2 (UniProt Q92974) | -0.006 | 0.013 | -0.002 | 0 | -0.026 | -0.021 | -0.02 | -0.003 | 0.009 | 0.027
ABHD16A (UniProt O95870) | 0.074 | 0.012 | 0.026 | 0.141 | 0.002 | -0.059 | -0.001 | 0.019 | 0.021 | 0.051
APAF1 (UniProt O14727) | -0.014 | -0.012 | 0.073 | -0.087 | -0.056 | 0.001 | 0.115 | -0.012 | -0.028 | 0.015
ADRM1 (UniProt Q16186) | -0.01 | 0.033 | 0.031 | -0.026 | -0.036 | 0.008 | -0.024 | -0.027 | 0 | 0.002
ACTBL2 (UniProt Q562R1) | -0.097 | 0.089 | -0.117 | 0.098 | -0.166 | 0.105 | 0.417 | -0.023 | -0.108 | 0.049
AKR1C3 (UniProt P42330) | 0.01 | 0.023 | -0.033 | 0.091 | -0.027 | -0.05 | -0.034 | 0.059 | 0.187 | 0.044
ABCF3 (UniProt Q9NUQ8) | 0.013 | 0.037 | 0.03 | -0.079 | -0.099 | 0.044 | 0.015 | -0.059 | -0.006 | 0.033
ANLN (UniProt Q9NQW6) | -0.012 | 0.019 | 0.003 | 0.01 | -0.014 | -0.035 | -0.067 | -0.014 | 0.002 | 0.009
ABCF2 isoform 2 (UniProt Q9UG63) | 0.017 | 0.002 | -0.014 | -0.072 | -0.045 | 0.026 | -0.008 | -0.026 | 0 | 0.036
ABCC5 (UniProt O15440) | -0.603 (active) | -0.001 | -0.034 | -0.067 | -0.136 | 0.145 | -0.137 | -0.022 | 0.013 | 0.018
ALDH5A1 isoform 2 (UniProt P51649) | -0.016 | 0.011 | -0.009 | -0.024 | -0.001 | 0.031 | 0.004 | 0.008 | 0 | -0.023
APEX1 (UniProt P27695) | 0.019 | 0.017 | -0.027 | -0.03 | -0.004 | 0.043 | 0.37 (active) | -0.07 | -0.001 | 0.009
AIFM2 (UniProt Q9BRQ8) | -0.19 | 0.091 | -0.029 | -0.018 | -0.004 | -0.089 | -0.057 | 0.149 | -0.062 | 0.036
AMMECR1 (UniProt Q9Y4X0) | 0.067 | 0 | 0.008 | -0.019 | -0.03 | -0.026 | -0.012 | 0.032 | 0 | 0.008
AMDHD2 isoform 3 (UniProt Q9Y303) | 0.009 | 0.019 | -0.021 | 0.003 | 0.015 | -0.024 | -0.031 | 0.005 | -0.007 | 0.019
ANP32E (UniProt Q9BTT0) | -0.012 | 0.004 | -0.064 | 0.059 | -0.001 | -0.011 | -0.058 | 0.024 | 0.028 | -0.023
ALDH2 (UniProt P05091) | -0.083 | 0.011 | -0.012 | -0.012 | -0.017 | -0.011 | 0.007 | -0.009 | 0.012 | 0
ALDH6A1 (UniProt Q02252) | 0.055 | 0.027 | 0.043 | -0.009 | -0.025 | 0.015 | -0.111 | 0.022 | -0.324 (active) | -0.082
ARGLU1 (UniProt Q9NWB6) | -0.013 | 0.027 | -0.043 | 0.001 | 0.027 | -0.035 | 0.073 | -0.02 | 0.047 | -0.019
ADAM17 (UniProt P78536) | 0.071 | – | -0.184 | -0.151 | – | -0.027 | 0.065 | 0.001 | -0.011 | 0.002
ACAT1, A0A5F9ZHJ0 | – | – | – | – | – | -0.131 | -0.006 | 0.081 | – | –
AP3D1 isoform 2 (UniProt O14617) | 0.002 | -0.085 | – | – | -0.012 | – | -0.231 | 0.058 | – | –
ALKBH7 (UniProt Q9BT30) | – | – | – | -0.031 | – | 0.072 | 0.233 | -0.2 | -0.012 | -0.016
ANKRD40 (UniProt Q6AI12) | 0.501 | – | -0.091 | -0.118 | – | -0.066 | 0.094 | -0.075 | -0.101 | 0.012
ANKRD30A (UniProt Q9BXX3) | – | 0.111 | 0.087 | -0.102 | -0.08 | 0.152 | 0.262 | 0.891 | 0.072 | 0.032
AMDHD2 (UniProt Q9Y303) | -0.128 | – | – | – | – | – | -0.116 | 0.052 | – | 0.047
ANKRD44 isoform 2 (UniProt Q8N8A2) | 0.056 | 0.019 | 0.058 | -0.308 | 0.054 | – | -1.9 (active) | 0.616 | – | –
ALKBH4 (UniProt Q9NXW9) | 0.061 | 0.018 | 0.086 | -0.133 | -0.068 | 0.074 | 0.025 | 0 | -0.019 | 0.036
